Source: PubChem BioAssay (Tox21)
Inconclusive results are not listed. Calls of active or inactive are those of the source. Unless noted, calls come from the whole dose curve; as a rule, active = well fitted curve in the direction sought with a large enough effect in the repeat runs; inconclusive = weak or mixed curves; inactive = no such curve, though single readings can be large; an effect the other way counts as inactive or inconclusive.

Experiments:
[1] = qHTS assay to identify small molecule antagonists of the estrogen related receptor (ERR) signaling pathway from Tox21 library - cell viability counter screen (AID 1224834); note: nearly all actives have a fitted effect of over 30% in size
Procedure, shortened: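 CellTiter-Fluor fluorescence measured; ERR cells; 17.5 h compound incubation at 37 C; 30 min reagent step.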

[2] = qHTS assay to identify small molecule agonists of the constitutive androstane receptor (CAR) signaling pathway - cell viability counter screen (AID 1224836); note: nearly all actives have a fitted effect of over 45% in size
Procedure, shortened: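 Double-stable HepG2 hepatoma cells (hCAR plus CYP2B6-2.2kb) are treated for 23 h at 37 C with test compounds in 15-point concentration series. PK11195 at 0.75 uM final is co-added. Cell viability is quantified by CellTiter-Fluor.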

[3] = qHTS assay to identify small molecule antagonists of the constitutive androstane receptor (CAR) signaling pathway - cell viability counter screen (AID 1224837); note: nearly all actives have a fitted effect of over 45% in size
Procedure, shortened: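 Using CellTiter-Fluor, viability is scored in HepG2 cells stably carrying hCAR and a 2.2kb CYP2B6 reporter after 23 hr compound exposure across 15 concentrations, with CITCO present at 50 nM.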

[4] = biological target: Nuclear receptor subfamily 1 group I member 3 (Homo sapiens) (UniProt Q14994); test: qHTS assay to identify small molecule antagonists of the constitutive androstane receptor (CAR) signaling pathway (AID 1224838);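 note: HepG2 cells stably expressing hCAR with CYP2B6 luciferase reporter stimulated by CITCO; nearly all actives have a fitted effect of over 40% in size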
Procedure, shortened: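 Reporter luminescence was quantified after 24 h exposure of hCAR/CYP2B6-2.2kb double-stable HepG2 cells to compounds at 15 concentrations in the presence of 50 nM CITCO final.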

[5] = biological target: Nuclear receptor subfamily 1 group I member 3 (Homo sapiens) (UniProt Q14994); test: qHTS assay to identify small molecule agonists of the constitutive androstane receptor (CAR) signaling pathway (AID 1224839);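 note: HepG2 cells stably carrying human CAR and a CYP2B6 luciferase reporter; nearly all actives have a fitted effect of over 15% in size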
Procedure, shortened: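 Readout: firefly luciferase luminescence via ONE-Glo. System: HepG2 double-stable for hCAR and CYP2B6-2.2kb. Conditions: 15-point compound titration, PK11195 at 0.75 uM final, 24 h incubation.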

[6] = qHTS assay to identify small molecule antagonists of the estrogen related receptor signaling pathway with the pleiotropic PPARgamma coactivator (PGC) from Tox21 10K library - cell viability counter screen (AID 1224840; active = well fitted cell-killing curve with a large enough effect in the repeat runs, not every such curve was filed as active; note: nearly all actives have a fitted effect of over 40% in size)
Procedure, shortened: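 Here the PGC/ERR cells serve as a cytotoxicity control: they are exposed to compounds for 17.5 hours at 37 C, and live-cell signal is quantified using CellTiter-Fluor fluorescence.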

[7] = qHTS assay to identify small molecule antagonists of the estrogen related receptor signaling pathway with the pleiotropic PPARgamma coactivator (PGC) from Tox21 10K library (AID 1224841; call rule not given here; note: actives are mostly falling curves and most rising ones were filed inactive; nearly all actives have a fitted effect of over 50% in size)
Procedure, shortened: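 Each well held 2,000 PGC/ERR cells, pre-incubated six hours (37 C, 5% CO2). Test substances in DMSO were added by pin tool and left for 18 h at 37 C before luciferase detection by One-Glo.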

[8] = qHTS assay to identify small molecule agonists of the estrogen related receptor signaling pathway with the pleiotropic PPARgamma coactivator (PGC) from Tox21 10K library (AID 1224842); note: nearly all actives have a fitted effect of over 15% in size
Procedure, shortened: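 Luminescence from One-Glo (30 min, room temperature) measured after PGC/ERR cells had 18 h at 37 C with pinned compound (23 nL in DMSO). Cells had been seeded at 2,000 per well and pre-incubated 6 h.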

[9] = biological target: Thyrotropin receptor (Homo sapiens) (UniProt P16473); test: qHTS assay to identify small molecule agonists of the thyroid stimulating hormone receptor (TSHR) signaling pathway (AID 1224843; calls by dose curve; note: nearly all actives have a fitted effect of over 45% in size)
Procedure, shortened: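 HEK293 cells stably bearing the thyrotropin receptor were plated at 800 cells/well and challenged with compound (30 min, RT). Accumulated cAMP was quantified via cAMP-d2 competing for cryptate-tagged antibody.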

[10] = qHTS assay to identify small molecule agonists of the hypoxia (HIF-1) signaling pathway - cell viability counter screen (AID 1224844; calls by dose curve; note: nearly all actives have a fitted effect of over 50% in size)
Procedure, shortened: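 Multiplexed with the HRE beta-lactamase assay, this viability read used CellTiter-Glo luminescence (30 min, RT) on HRE-bla ME-180 cells treated 17 hrs with compounds in 0.5% dialyzed FBS medium.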

[11] = qHTS assay to identify small molecule agonists of H2AX (AID 1224845; active = well fitted activation curve with a large enough effect in the signal ratio in the repeat runs, not every such curve was filed as active; the % refers to the signal ratio)
Procedure, shortened: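 Phospho-H2AX Ser139 measured by HTRF (ex 320 nm; em 665 and 620 nm) after 24 hr antibody incubation. Compounds, 15 concentrations, 0.76% DMSO, were applied to CHO-K1 cells for 3hr at 37C before lysis.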

[12] = qHTS assay to identify small molecule agonists of the hypoxia (HIF-1) signaling pathway (AID 1224846; active = well fitted activation curve with a large enough effect in the signal ratio in the repeat runs, not every such curve was filed as active; the % refers to the signal ratio)
Procedure, shortened: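 Hypoxia-pathway activation was scored as increased beta-lactamase from an HRE-controlled reporter in ME-180 cells; plated at 2,000 cells per well with 0.5% dialyzed FBS, they were exposed 17 hrs to compounds and then given CCF4-AM.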

[13] = qHTS assay to identify small molecule agonists of H2AX - cell viability counter screen (AID 1224847; calls by dose curve;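 note: wild-type CHO-K1 cells; top concentration of the series differs between compounds; nearly all actives have a fitted effect of over 30% in size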)
Procedure, shortened: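 For this counter screen, overnight-attached CHO-K1 cells received test compounds (15 concentrations, 0.76% DMSO final); 3 hr later at 37C, CellTiter-Glo reagent was added and luminescence recorded after 30 min at room temperature.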

[14] = qHTS assay to identify small molecule agonists of the estrogen related receptor (ERR) signaling pathway from Tox21 library (AID 1224849; calls by dose curve; note: nearly all actives have a fitted effect of over 15% in size); settings: ERR reporter cell line, ONE-Glo luciferase, 18 h; at 92.4 µM (top of the series) unless noted
Procedure, shortened: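 Six hours post-seeding at 37 C/5% CO2, ERR cells receive DMSO-solubilised compounds; after 18 h at 37 C, ONE-Glo reagent is applied and luminescence recorded.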

[15] = qHTS RealTime-Glo MT Cell Viability Assay in HepG2 cells - 24 hour (AID 1224867); note: nearly all actives have a fitted effect of over 50% in size
Procedure, shortened: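 Tox21 10K library screened in qHTS format on HepG2 cells carrying RealTime-Glo reagents. Compounds were added after a 5 h preincubation, and the luminescent signal from continuous culture was measured repeatedly during 40 h treatment.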

[16] = qHTS RealTime-Glo MT Cell Viability Assay in HEK293 cells - 32 hour (AID 1224868); note: top concentration of the series differs between compounds; nearly all actives have a fitted effect of over 50% in size
Procedure, shortened: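 Luminescence generated by NanoLuc from substrate produced by living HEK293 cells served as the viability signal. Each value reflects the reading at its stated time point during continuous 40 h compound exposure at 37 C.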

[17] = A CellTox Green Cytotoxicity Assay to monitor cytotoxicity in HEK293 cells - 0 hour (AID 1224869); note: nearly all actives have a fitted effect of over 50% in size
Procedure, shortened: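 Seeding of HEK293 cells together with cytotoxicity dye preceded a 5 h incubation at 37 C/5% CO2. Test compounds in DMSO were then added and fluorescence monitored across 40 h.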

[18] = qHTS assay to identify small molecule antagonists of the estrogen related receptor (ERR) signaling pathway from Tox21 library (AID 1224848); note: nearly all actives have a fitted effect of over 50% in size
Procedure, shortened: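 Reading was by luminescence 30 min after ONE-Glo addition. Before that, ERR cells at 2,000 per well had rested 6 h at 37 C/5% CO2 and then received pin-tooled compounds in DMSO for 18 h at 37 C.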

[19] = biological target: Luciferin 4-monooxygenase (Photinus pyralis) (UniProt P08659); test: qHTS assay to identify small molecule inhibitors of firefly luciferase (AID 1224835); note: nearly all actives have a fitted effect of over 25% in size
Procedure, shortened: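 Inhibition of purified Photinus luciferase is measured by luminescence. Substrate levels (D-luciferin, ATP) sit at their KM values. Each compound is tested in a concentration series.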
% is set by controls: 0 for no effect and ±100 for the full control effect.

Thyrotropin receptor (Homo sapiens), sequence (P16473 whole entry, looked up): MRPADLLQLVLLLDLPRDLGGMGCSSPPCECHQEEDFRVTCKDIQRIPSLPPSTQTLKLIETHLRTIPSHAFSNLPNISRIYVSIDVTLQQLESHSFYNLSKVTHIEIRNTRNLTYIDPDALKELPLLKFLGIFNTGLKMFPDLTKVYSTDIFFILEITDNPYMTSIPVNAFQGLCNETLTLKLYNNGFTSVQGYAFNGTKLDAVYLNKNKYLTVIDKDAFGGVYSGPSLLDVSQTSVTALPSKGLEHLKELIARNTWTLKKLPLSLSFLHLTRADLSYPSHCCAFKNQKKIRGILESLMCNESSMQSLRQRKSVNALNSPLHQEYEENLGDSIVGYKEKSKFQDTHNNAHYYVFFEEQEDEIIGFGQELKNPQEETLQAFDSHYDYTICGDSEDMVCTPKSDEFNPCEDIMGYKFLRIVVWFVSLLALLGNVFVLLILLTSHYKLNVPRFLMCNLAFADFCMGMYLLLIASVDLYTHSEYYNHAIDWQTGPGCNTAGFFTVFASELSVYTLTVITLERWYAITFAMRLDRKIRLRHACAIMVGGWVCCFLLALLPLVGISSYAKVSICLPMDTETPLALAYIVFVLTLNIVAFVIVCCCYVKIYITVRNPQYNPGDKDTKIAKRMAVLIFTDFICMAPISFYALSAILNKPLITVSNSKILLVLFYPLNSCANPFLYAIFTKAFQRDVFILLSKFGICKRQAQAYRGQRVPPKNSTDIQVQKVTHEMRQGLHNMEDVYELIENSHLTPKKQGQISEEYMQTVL
Nuclear receptor subfamily 1 group I member 3 (Homo sapiens), sequence (Q14994 whole entry, looked up): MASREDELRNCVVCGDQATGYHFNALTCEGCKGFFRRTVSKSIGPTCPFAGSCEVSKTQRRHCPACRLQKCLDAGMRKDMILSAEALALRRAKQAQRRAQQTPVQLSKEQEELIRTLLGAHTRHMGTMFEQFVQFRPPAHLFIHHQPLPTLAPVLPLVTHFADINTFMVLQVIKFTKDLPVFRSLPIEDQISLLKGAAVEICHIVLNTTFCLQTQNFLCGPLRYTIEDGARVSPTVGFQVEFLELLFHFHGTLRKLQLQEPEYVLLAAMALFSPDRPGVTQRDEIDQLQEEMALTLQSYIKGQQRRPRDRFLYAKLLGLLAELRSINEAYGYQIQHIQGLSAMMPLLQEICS
Luciferin 4-monooxygenase (Photinus pyralis), sequence (P08659 whole entry, looked up): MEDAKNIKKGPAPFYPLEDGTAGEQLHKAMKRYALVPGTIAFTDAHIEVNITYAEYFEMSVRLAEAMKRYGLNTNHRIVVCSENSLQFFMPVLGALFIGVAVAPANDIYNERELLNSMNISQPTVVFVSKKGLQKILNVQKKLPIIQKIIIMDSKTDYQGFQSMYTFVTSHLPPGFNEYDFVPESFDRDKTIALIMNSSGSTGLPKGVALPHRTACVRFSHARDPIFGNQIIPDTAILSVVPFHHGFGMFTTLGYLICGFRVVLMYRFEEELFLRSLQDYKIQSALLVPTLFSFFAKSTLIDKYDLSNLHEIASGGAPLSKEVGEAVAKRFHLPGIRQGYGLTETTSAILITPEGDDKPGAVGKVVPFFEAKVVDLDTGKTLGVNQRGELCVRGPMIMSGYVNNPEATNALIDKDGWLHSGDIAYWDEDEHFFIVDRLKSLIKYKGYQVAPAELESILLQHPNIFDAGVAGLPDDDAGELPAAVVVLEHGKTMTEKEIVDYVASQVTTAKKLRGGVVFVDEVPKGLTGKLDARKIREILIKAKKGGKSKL

CCc1nccnc1CC
inactive: viability change, negative = cytotoxic [1] 6.79% [at 19 µM] | viability change, negative = cytotoxic [2] 4.25% [at 19 µM] | activity change, negative = cytotoxicity [3] -1.21% [at 19 µM] | activity, negative = inhibition [4] -16.5% [at 19 µM] | activation [5] -0.0673% [at 19 µM] | viability change, negative = cytotoxic [6] 1.05% [at 19 µM] | activity, negative = inhibition [7] 4.39% [at 19 µM] | activation [8] 1.3% [at 19 µM] | Potency [9] | activity change, negative = cytotoxicity [10] 5.25% [at 15.8 µM] | outcome [11] | activation [12] 0.257% [at 15.8 µM] | Potency [13] | activity change, positive = activation [14] 2.61% [at 19 µM] | activity change, negative = cytotoxicity [15] -0.21% [at 15.8 µM] | activity change, negative = cytotoxic [16] 3.89% [at 15.8 µM] | cytotoxicity [17] -0.912% [at 15.8 µM]

Cn1cc(S(C)=O)c(=O)c2ccc(F)cc21 (stereo not drawn)
inactive: Potency [1] | Potency [2] | Potency [3] | Potency [4] | Potency [5] | Potency [6] | Potency [7] | outcome [8] | Potency [9] | Potency [10] | outcome [11] | outcome [12] | Potency [13] | Potency [18] | activity change, positive = activation [14] 0.0404% [at 42.5 µM] | Potency [15] | Potency [16] | Potency [17]

c1ccc([C@H]2CN3CCSC3=N2)cc1
inactive: Potency [1] | Potency [19] | Potency [2] | Potency [4] | Potency [5] | Potency [6] | Potency [9] | Potency [10] | outcome [11] | Potency [13] | Potency [15] | Potency [16] | Potency [17]

CCOC(=O)c1ccc(C)cc1
inactive: Potency [1] | Potency [19] | Potency [2] | Potency [4] | Potency [5] | Potency [6] | Potency [7] | outcome [8] | Potency [10] | outcome [11] | outcome [12] | Potency [13] | Potency [18] | activity change, positive = activation [14] 4.47% | Potency [15] | Potency [17]

CN(C)CCCNCCCN(C)C
inactive: Potency [1] | Potency [2] | Potency [3] | Potency [4] | Potency [5] | Potency [6] | Potency [7] | outcome [8] | Potency [9] | Potency [10] | outcome [11] | outcome [12] | Potency [13] | Potency [18] | activity change, positive = activation [14] -4.23% | Potency [15] | Potency [16] | Potency [17]

Cn1c(N)c(N=O)c(=O)n(C)c1=O
inactive: Potency [1] | Potency [19] | Potency [2] | Potency [4] | Potency [5] | Potency [6] | Potency [7] | Potency [9] | Potency [10] | outcome [12] | Potency [13] | Potency [18] | activity change, positive = activation [14] -7.21% | Potency [15] | Potency [16] | Potency [17]

CC(C)(C)c1nnc(NS(=O)(=O)c2ccccc2)s1
inactive: Potency [1] | Potency [19] | Potency [2] | Potency [4] | Potency [5] | Potency [6] | Potency [7] | outcome [8] | Potency [9] | Potency [10] | outcome [11] | outcome [12] | Potency [13] | activity change, positive = activation [14] -14.8% [at 42.5 µM] | Potency [15] | Potency [16] | Potency [17]

NC(=O)c1cn(Cc2c(F)cccc2F)nn1
inactive: Potency [1] | Potency [19] | Potency [3] | Potency [4] | Potency [5] | Potency [6] | Potency [9] | Potency [10] | outcome [11] | outcome [12] | Potency [13] | Potency [15] | Potency [16] | Potency [17]

Cc1nc2c([nH]1)c(=O)n(C)c(=O)n2Cc1ccco1
inactive: Potency [1] | Potency [19] | Potency [2] | Potency [4] | Potency [5] | Potency [6] | Potency [10] | outcome [11] | outcome [12] | Potency [13] | Potency [15] | Potency [16] | Potency [17]

CN1N=C(C(N)=O)CCC1=O
inactive: Potency [1] | Potency [2] | Potency [3] | Potency [4] | Potency [5] | Potency [6] | Potency [7] | outcome [8] | Potency [9] | Potency [10] | outcome [11] | outcome [12] | Potency [13] | Potency [18] | activity change, positive = activation [14] 0.737% [at 42.5 µM] | Potency [15] | Potency [16] | Potency [17]

CCN(CC)CCOCCOC(=O)C1(c2ccccc2)CCCC1
inactive: Potency [1] | Potency [19] | Potency [2] | Potency [4] | Potency [5] | Potency [6] | Potency [9] | Potency [10] | outcome [11] | Potency [13] | Potency [15] | Potency [16] | Potency [17]

O=c1cc(CO)occ1O
inactive: Potency [1] | Potency [19] | Potency [2] | Potency [4] | Potency [5] | Potency [6] | Potency [7] | Potency [9] | Potency [10] | outcome [11] | outcome [12] | Potency [13] | activity change, positive = activation [14] 3.24% [at 42.5 µM] | Potency [15] | Potency [17]

CC(=O)OCC(=O)[C@@]1(O)CCC2C3CCC4=CC(=O)CC[C@]4(C)C3[C@@H](O)C[C@@]21C (stereo partly drawn)
inactive: Potency [1] | Potency [2] | Potency [3] | Potency [4] | Potency [5] | Potency [6] | Potency [7] | outcome [8] | Potency [9] | Potency [10] | outcome [11] | outcome [12] | Potency [13] | Potency [18] | activity change, positive = activation [14] -12.1% [at 42.5 µM] | Potency [15] | Potency [16] | Potency [17]

CO/N=C(/C(=O)N[C@@H]1C(=O)N2C(C(=O)OCOC(=O)C(C)(C)C)=C(C)CS[C@H]12)c1csc(N)n1
inactive: Potency [1] | Potency [19] | Potency [2] | Potency [4] | Potency [5] | Potency [6] | Potency [7] | Potency [9] | Potency [10] | outcome [11] | outcome [12] | Potency [13] | Potency [18] | activity change, positive = activation [14] 4.91% [at 42.5 µM] | Potency [15] | Potency [16] | Potency [17]
